The text below walks through data of PubChem BioAssay (NCI).

This is part of a sample that, as a whole, favours compounds with a hit. Of some 83,000 tested, about 20% had one in any assay.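 48-hour exposure, single concentration, 96-well plates; percent growth endpoint where 0 means no net growth. Active: below 10.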 Unmarked numbers belong to inactive results. The source made the active and inactive calls.

Assay in all cases: NCI-60 one-dose screen, 48 h (100 = growth as untreated, 0 = no growth, -100 = all killed)
One test concerns HCT-15 colon. As to conditions: 10 µM.
The test system of a further test is HT29 colon. The settings on record: 10 µM.
A further test deals with SNB-75 CNS. As to conditions: 10 µM.
The test system of a further test is SNB-19 CNS. As to conditions: 10 µM.
The subject of a further test is U251 CNS. As to conditions: 10 µM.
A further test relates to PC-3 prostate. The settings on record: 10 µM.
A further test deals with SK-MEL-5 melanoma. As to conditions: 10 µM.
For the next test, the system named is UACC-62 melanoma. The settings on record: 10 µM unless noted.
For another test, the system named is LOX IMVI melanoma. As to conditions: 10 µM.
A further test has as its system SK-MEL-28 melanoma. As to conditions: 10 µM.
A further test has as its system SK-MEL-2 melanoma. As to conditions: 10 µM.
The next test deals with EKVX NSCLC. As to conditions: 10 µM.
The subject of a further test is SN12C renal. The settings on record: 10 µM.
For a further test, the system named is UO-31 renal. The settings on record: 10 µM.
The next test deals with TK-10 renal. The settings on record: 10 µM unless noted.
A further test relates to ACHN renal. As to conditions: 10 µM.
A further test concerns CAKI-1 renal. As to conditions: 10 µM.
The test system of another test is A498 renal. As to conditions: 10 µM.
The next test deals with CCRF-CEM leukemia. As to conditions: 10 µM.
The test system of the next test is MOLT-4 leukemia. The settings on record: 10 µM.

`CCOc1ccc(I)cc1`: the growth with HCT-15 colon is 103%; with HT29 colon it was 106%; with SNB-75 CNS, 91.4%; in the test with SNB-19 CNS, 104%; in the test with U251 CNS, 103%; in the test on PC-3 prostate it was 88.4%. For the same compound, the growth in the test on SK-MEL-5 melanoma was 118%; in the test with UACC-62 melanoma, 95.2%; with LOX IMVI melanoma, 100%; in the test with SK-MEL-28 melanoma, 107%; with SK-MEL-2 melanoma it was 130%; in the test on EKVX NSCLC, 105%. For the same compound, the growth is 97.1% in the test with SN12C renal; 89% with UO-31 renal; 112% in the test on TK-10 renal; 110% in the test on ACHN renal; 113% in the test with CAKI-1 renal; 101% with A498 renal. Also, the growth with CCRF-CEM leukemia was 121%; in the test with MOLT-4 leukemia, 115%.
With `CCOc1ccccc1/C=N/Nc1nc2ccccc2o1`, the growth in the test with HCT-15 colon was 76.3%; in the test with HT29 colon, 110%; with SNB-75 CNS it was 83.9%; in the test on SNB-19 CNS, 100%; with U251 CNS it was 105%; in the test with PC-3 prostate, 85.8%. The growth is 97.7% in the test with SK-MEL-5 melanoma; 82.6% in the test on UACC-62 melanoma; 94.1% in the test with LOX IMVI melanoma; 100% with SK-MEL-28 melanoma; 91.3% in the test with SK-MEL-2 melanoma; 101% in the test on EKVX NSCLC. Further, the growth with SN12C renal was 92.2%; in the test with UO-31 renal it was 86.5%; in the test with TK-10 renal, 104%; in the test on ACHN renal it was 103%; in the test with CAKI-1 renal, 110%; in the test with A498 renal it was 92.1%. Further, the growth in the test on CCRF-CEM leukemia is 95.8%; in the test on MOLT-4 leukemia it was 81.7%.
For `NC(=O)c1ccc(N=C(N)N=C(N)N)cc1`, the growth was 95.7% in the test on HCT-15 colon; 105% in the test with HT29 colon; 91.2% in the test with SNB-75 CNS; 110% in the test on SNB-19 CNS; 101% in the test on U251 CNS; 93.1% in the test on PC-3 prostate. For the same compound, the growth in the test with SK-MEL-5 melanoma is 93.6%; in the test with UACC-62 melanoma it was 105%; in the test with LOX IMVI melanoma, 100%; with SK-MEL-28 melanoma it was 111%; in the test on SK-MEL-2 melanoma, 121%; in the test on EKVX NSCLC, 73.5%. For the same compound, the growth in the test with SN12C renal is 110%; in the test on UO-31 renal, 78.5%; in the test with TK-10 renal, 77.5%; in the test on ACHN renal it was 112%; in the test on CAKI-1 renal, 93.4%; with A498 renal, 106%. For the same compound, the growth in the test with CCRF-CEM leukemia is 99.6%; in the test with MOLT-4 leukemia it was 103%.
For the compound `c1ccc2c(N3CCCCC3)ncnc2c1`, the growth in the test on HCT-15 colon is 99.6%; in the test on HT29 colon, 76.2%; in the test with SNB-75 CNS it was 140%; with SNB-19 CNS, 99.4%; in the test with U251 CNS, 93%; in the test with PC-3 prostate, 87.3%. Also, the growth was 91.8% with SK-MEL-5 melanoma; 91.3% in the test on UACC-62 melanoma; 92.8% in the test on LOX IMVI melanoma; 115% with SK-MEL-28 melanoma; 92.6% with SK-MEL-2 melanoma; 94% in the test with EKVX NSCLC. Also, the growth is 91.1% in the test with SN12C renal; 62.5% in the test on UO-31 renal; 90.9% in the test with TK-10 renal; 81.9% in the test on ACHN renal; 91% with CAKI-1 renal; 106% in the test with A498 renal. Moreover, the values for the growth in the test with CCRF-CEM leukemia and with MOLT-4 leukemia were 93.2% and 91.2%, respectively.
Take `Nc1ccc(C(=O)c2ccc(N)c(Br)c2)cc1Br`: the growth with HCT-15 colon is 18%; with HT29 colon, -14.2% (active); with SNB-75 CNS, -5.35% (active); in the test with SNB-19 CNS it was 33.4%; in the test on U251 CNS, 18.2%; with PC-3 prostate it was 22.4%. The growth is 8.91% (active) in the test with SK-MEL-5 melanoma; 28.7% in the test on UACC-62 melanoma; 12.9% with LOX IMVI melanoma; 45% in the test on SK-MEL-28 melanoma; 8.1% (active) in the test on SK-MEL-2 melanoma; 50.9% in the test on EKVX NSCLC. The growth was 29.2% in the test on SN12C renal; 58.8% with UO-31 renal; 22.5% in the test with TK-10 renal; 33.4% in the test with ACHN renal; 42.9% with CAKI-1 renal; 28.6% with A498 renal. Moreover, the growth was 13.4% in the test on CCRF-CEM leukemia and 35.5% with MOLT-4 leukemia.
In the case of `O=C1Cc2cc(O)ccc2O1`, the growth in the test on HCT-15 colon was 117%; in the test with HT29 colon, 104%; in the test with SNB-75 CNS, 86%; in the test on SNB-19 CNS, 107%; in the test on U251 CNS it was 103%; in the test with PC-3 prostate, 107%. The growth with SK-MEL-5 melanoma was 101%; with UACC-62 melanoma, 101%; in the test with LOX IMVI melanoma, 83.1%; with SK-MEL-28 melanoma, 108%; in the test on SK-MEL-2 melanoma it was 101%; in the test with EKVX NSCLC, 104%. The growth in the test on SN12C renal is 102%; with UO-31 renal it was 83.7%; with TK-10 renal, 115%; with ACHN renal it was 105%; in the test on CAKI-1 renal, 103%; with A498 renal, 92.7%. The results for the growth in the test on CCRF-CEM leukemia and in the test on MOLT-4 leukemia were 94% and 91.2%, respectively.
Regarding `c1cc[n+](C2c3ccccc3C([n+]3ccccc3)c3ccccc32)cc1` (stereo not given), the growth is 103% in the test with HCT-15 colon; 73.4% with HT29 colon; 17.9% in the test with SNB-75 CNS; 26.7% in the test with SNB-19 CNS; 21.5% in the test with U251 CNS; 58.4% in the test on PC-3 prostate. The growth in the test on SK-MEL-5 melanoma is 27.6%; in the test on UACC-62 melanoma, 67.3%; with LOX IMVI melanoma, 76.1%; in the test with SK-MEL-28 melanoma it was 61.6%; with SK-MEL-2 melanoma, 92.8%; in the test on EKVX NSCLC, 48.3%. The growth with SN12C renal was 26.7%; in the test on UO-31 renal, 61.8%; in the test with TK-10 renal, 52%; in the test with ACHN renal it was 91.8%; in the test on CAKI-1 renal it was 87.3%; in the test with A498 renal, 94.9%. Further, the growth in the test with CCRF-CEM leukemia is -42.3% (active); in the test on MOLT-4 leukemia, 86.5%.
As for `CN1C(=O)CN2CCc3ccccc3C2c2cc(Cl)ccc21` (stereo not given), the growth was 89.7% with HCT-15 colon; 108% with HT29 colon; 96.1% in the test with SNB-75 CNS; 96.7% in the test with SNB-19 CNS; 103% in the test on U251 CNS; 94.7% with PC-3 prostate. The growth in the test with SK-MEL-5 melanoma is 91.5%; with UACC-62 melanoma it was 78.7%; with LOX IMVI melanoma it was 94.7%; in the test with SK-MEL-28 melanoma, -89.5% (active); with SK-MEL-2 melanoma, 81.7%; in the test with EKVX NSCLC, 91.5%. Also, the growth is 85.1% in the test on SN12C renal; 74.3% with UO-31 renal; 111% in the test with TK-10 renal; 93.6% in the test on ACHN renal; 81% with CAKI-1 renal; 54.5% in the test on A498 renal. For the same compound, the results for the growth in the test on CCRF-CEM leukemia and with MOLT-4 leukemia were 93.6% and 105%, respectively.
